# Screens (PubChem)
# M4 PAM = human M4 muscarinic receptor positive allosteric modulators, primary screen, CHO-K1 cells, Fluo-8 calcium fluorescence; Muscarinic acetylcholine receptor M4 (Homo sapiens), P08173; CHO-K1 hM4/Gqi5, ACh EC20; 0% = ACh EC20, 100% = maximal ACh; activation, % at 3 µM; hit rate 0.4% among 360,000;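 active = activation above its plate's cutoff, the mean activation of sample wells plus 3 SD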
# M1 PAM = human M1 muscarinic receptor positive allosteric modulators, primary screen, CHO-K1 cells, Fluo-8 calcium fluorescence, 1536-well; activation, % at 3 µM; CHO-K1 hM1, ACh EC20; 0% = ACh EC20, 100% = maximal ACh; Muscarinic acetylcholine receptor M1 (Homo sapiens), P11229; hit rate 0.088% among 360,000; in the data active = activation above about 19%, passing the limit was not always enough
# Target sequence (P11229 whole entry, looked up): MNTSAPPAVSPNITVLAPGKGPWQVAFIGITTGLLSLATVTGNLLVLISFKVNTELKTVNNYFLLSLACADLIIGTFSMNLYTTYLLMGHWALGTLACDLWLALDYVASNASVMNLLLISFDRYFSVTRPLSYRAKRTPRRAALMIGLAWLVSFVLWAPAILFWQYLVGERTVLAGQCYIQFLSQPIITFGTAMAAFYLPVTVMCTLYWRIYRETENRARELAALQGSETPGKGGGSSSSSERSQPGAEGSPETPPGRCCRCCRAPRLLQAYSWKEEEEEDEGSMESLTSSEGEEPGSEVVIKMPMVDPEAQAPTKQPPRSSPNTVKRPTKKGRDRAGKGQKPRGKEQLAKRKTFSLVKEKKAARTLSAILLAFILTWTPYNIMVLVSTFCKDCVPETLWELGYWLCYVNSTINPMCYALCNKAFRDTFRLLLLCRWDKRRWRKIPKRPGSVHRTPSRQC
# CHRM4 antagonist = human M4 muscarinic receptor antagonists, primary screen, CHO cells, Fluo-8 calcium fluorescence; CHO-hM4 cells, ACh EC80; inhibition, % at 3 µM; hit rate 0.73% among 360,000;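 active = inhibition above its plate's cutoff, the mean inhibition of sample wells plus 3 SD, cut at about 27% in these data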;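 also: 0% = acetylcholine EC80 with DMSO and 100% = DMSO without agonist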
# CHRM1 antagonist = human M1 muscarinic receptor antagonists, primary screen, CHO-K1 cells, Fluo-8 calcium fluorescence, 1536-well | CHO-K1 hM1, ACh EC80 antagonist | inhibition, % at 3 µM | hit rate 1.3% among 360,000 | AID 588852, 2011;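 active = percent inhibition above its own plate's cutoff, namely the mean of that plate's compound wells plus 3 SD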;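 also: peak over basal fluorescence ratio during 140 s after agonist addition; 0% = ACh EC80 plus DMSO and 100% = DMSO alone without agonist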
# CHRM4 agonist = human M4 muscarinic receptor agonists, primary screen, CHO-K1 cells, Fluo-8 calcium fluorescence | CHO-K1 hM4/Gqi5; vehicle 0%, full acetylcholine response 100% | activation, % at 3 µM | hit rate 0.14% among 360,000 | AID 624127, 2012;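 active = activation above the run mean over all test wells plus 3 SD, cut at about 32% in these data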;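 also: peak over basal fluorescence ratio per well then scaled between controls; 0% = DMSO wells and 100% = acetylcholine at EC100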
# CHRM1 agonist = human M1 muscarinic receptor agonists, primary screen, Fluo-8 calcium fluorescence, CHO-K1 cells, HTS; Muscarinic acetylcholine receptor M1 (Homo sapiens), P11229; hit rate 0.33% among 360,000; CHO-K1 hM1, agonist mode; 0% DMSO, 100% acetylcholine EC100; activation, % at 3 µM;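 active = activation above the run's mean compound activation plus 3 SD, cut at about 16% in these data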;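 also: peak over basal fluorescence ratio within a 140 s kinetic read after compound addition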
# * = called active by the depositor. An excerpt weighted towards active compounds, which were near 2.2% of everything screened.
SMILES,M4 PAM,M1 PAM,CHRM4 antagonist,CHRM1 antagonist,CHRM4 agonist,CHRM1 agonist
CCN(C(=O)C1CCCN1S(=O)(=O)c1cccc2nsnc12)c1ccccc1 (stereo not given),6,3,-14,-21,1,0
CC(=O)N1CCN(Cc2cc(=O)n3cc(Cl)c(C)c(Cl)c3n2)CC1,15,11,5,-10,1,-5
Cc1ccc2c(c1)nnn2C1CCN(S(=O)(=O)c2ccc(C(=O)N3C(C)CCCC3C)cc2)CC1 (stereo not given),-10,-12,14,33*,12,1
Cc1cc(C=O)c(C)n1-c1ccc(N2CCCCC2)c([N+](=O)[O-])c1,-6,-12,-4,6,7,-2
Cc1cc(NC(=O)COC(=O)c2cccc(S(=O)(=O)N(C)C3CCCCC3)c2)no1,9,-5,30*,8,3,-4
CC1c2cc3c(cc2CCN1C(=O)c1ccc(Cl)cc1)OCCCO3 (stereo not given),-19,-10,1,8,2,3
COc1cc(NCc2ccccc2)c2ncn(Cc3ccccc3)c2c1,36*,18,-20,-8,17,13
COc1ccc(C(CCNCc2ccc(OC(C)C)cc2)C(C)C)cc1 (stereo not given),-19,-17,23,36*,27,-2
O=C1OC(Nc2nc3ccccc3s2)c2ccccc21 (stereo not given),-6,5,5,-6,1,-4
CCC1CCCCN1CCCNC(=O)C1CCN(c2nnc(-n3cccc3)s2)CC1 (stereo not given),-10,-25,6,95*,0,-6
O=S(=O)(Cc1ccccc1)N1CCN(C/C=C/c2ccccc2)CC1,-6,-15,9,18,1,-3
CCOC(=O)C1CCCN(Cc2cc(OC)c(O)c(OC)c2)C1 (stereo not given),14,-15,-8,6,1,42*
O=C(c1cc(COc2cccc(C(F)(F)F)c2)on1)N1CCC(c2ccncc2)CC1,-8,-13,0,38*,17,-1
CCCCN1CCC(CN2C(=S)NC[C@@H]2CC(C)C)CC1,10,6,-12,-3,0,-11
O=C(O)c1ccc(NC2=C(n3nnc4ccccc43)C(=O)c3ccccc3C2=O)cc1,3,14,0,-18,1,0
COc1ccc(C(C(=O)NC(C)(C)C)N(Cc2ccccc2)C(=O)CCC(=O)Nc2cc(C)on2)cc1 (stereo not given),3,-2,0,2,1,-5
CCCc1nc2n[nH]c(N)c2c2c1CCC2,1,4,-6,-35,0,2
Cc1cccc(C(=O)NCC(=O)NC2CCN(Cc3ccccc3)CC2)c1,0,15,-3,-23,0,-5
Cc1cc(N2CCCCCC2)nc2ccc(F)cc12,-5,-15,4,15,-2,31*
O=C(COC(=O)C1CC2CCCC(C1)C2=O)NC(=O)c1ccc(OC(F)F)cc1 (stereo not given),2,8,-4,-5,0,-2
CCc1noc(C)c1C(=O)OCC(=O)c1ccc(OC)c(OC)c1,-2,5,10,-2,1,-3
O=C(Cc1ccccc1)Nc1nc(-c2ccc(F)c(F)c2)cs1,-25,-30,4,37*,14,-8
CN(C)S(=O)(=O)c1cccc(C(=O)NCC(=O)NC2CCN(Cc3ccccc3)CC2)c1,-11,-16,20,34*,1,-13
O=C(NCc1ccccn1)c1ccc(OC2CCN(Cc3ccccc3O)CC2)cc1,5,3,-6,-8,2,-6
Cc1ccc(-n2c(Cl)c(Cl)nc(Cl)c2=O)cc1,-6,9,37*,0,-3,-6
SMILES,M4 PAM,M1 PAM,CHRM4 antagonist,CHRM1 antagonist,CHRM4 agonist,CHRM1 agonist
CCc1ccc(-c2nc3ccc(Br)cc3c(C(=O)O)c2C)s1,-3,20,-2,-7,-1,-4
Cc1ccc(OCC(=O)NC(=S)Nc2ccc3c4c(cccc24)CC3)cc1,-1,6,-4,-4,1,-7
CCOC(=O)C1CCCN(C(=O)c2cc(-c3ccco3)nc3ccccc23)C1 (stereo not given),-2,-5,-1,-12,6,25*
COc1cc(/C=C/C(=O)OCC(=O)Nc2ccc([N+](=O)[O-])cc2)ccc1O,-11,-6,2,5,39*,25*
O=C(O)CCN1C(=O)C2CCCCC2C1=O (stereo not given),19*,7,-16,-14,1,-1
COC(=O)c1ccc(COC(=O)CCS(=O)(=O)c2ccc(C)cc2)cc1,-7,5,4,-2,1,-5
COc1ccc(CNCCC(c2ccc(OC(C)C)cc2)C(C)C)cc1OC (stereo not given),-8,-17,8,16,13,-9
O=c1[nH]c(=O)n(Cc2ccc(Oc3ccccc3)cc2)cc1Br,-5,10,5,3,2,1
O=P(O)(CCc1ccccc1)CN1CCCCC1,12,-2,-11,4,1,-4
COC(=O)C(/C=N/OCc1ccc([N+](=O)[O-])cc1)NC(=O)c1cccc(Cl)c1 (stereo not given),10,4,12,4,29,25*
COc1ccc(C(=O)Cn2c3ccccc3n3nc(CCC(=O)O)c(=O)nc23)cc1OC,3,-4,-1,2,0,0
OC(c1ccccc1)C(NCCNCc1ccccc1)c1ccccc1 (stereo not given),-8,-24,11,38*,2,-9
N#Cc1nc(COc2cccc(Cl)c2)oc1NCCN1CCOCC1,11,6,4,-3,3,-2
Clc1ccccc1OCCN1CCC(Cc2ccccc2)CC1,-29,-14,0,30*,13,-3
Cc1cc(/C=C(\C#N)C(=O)NC2CCCCCC2)c(C)n1C,23*,7,6,1,1,-3
